Results as given in PubChem BioAssay (EPA / NIEHS).
Several values for one entry are separate records, joined by “and”; a condition that tells them apart may be missing. Equal entries are not always repeated. Results filed as inconclusive are left out. Activity calls are given as the source filed them. How the source made its calls, unless noted: active means hit-call score of the fitted dose curve at least 0.9, where 1 is the maximum; inactive means score below 0.9.

Assay: CCTE_Shafer_MEA_acute_LDH: CCTE's Lactate Dehydrogenase Assay for Cytotoxicity in the Neural Acute Assay, Shafer Lab (AID 2284086; active means hit-call score of the fitted dose curve at least 0.9, where 1 is the maximum;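 further: active means LDH release rises above DMSO vehicle level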)
Conditions: not given
Method in brief: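 LDH released during 40 min compound exposure of primary rat cortical cultures, quantified by absorbance at 490 nm in collected medium. Fitting direction positive versus DMSO vehicle.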

Compound | outcome
CC(=O)c1ccc(C)cc1 | inactive
O=C(c1ccc(OCCN2CCCCC2)cc1)c1c(-c2ccc(O)cc2)sc2cc(O)ccc12 | inactive
CC(C)(CO)CO | inactive
c1ccc(OCCOc2ccccc2)cc1 | inactive
CCn1cc(C(=O)O)c(=O)c2ccc(C)nc21 | inactive
CCCO[Si](OCCC)(OCCC)OCCC | inactive
N[C@@H](CCC(=O)O)C(=O)O | inactive
CCCCOCCOCCO | inactive

Assay: CCTE_Shafer_MEA_dev_mutual_information_norm: CCTE's Neural Network Formation Assay for Mutual Information Normalization, Shafer Lab (AID 2284091);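 on AC50: mutual information between electrodes summarised as area under curve across four recording days; potency is for a decrease in mutual information relative to DMSO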
Conditions: not given
Method in brief: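 Shared information across electrodes, tracked on days 5, 7, 9 and 12 of network development and collapsed as trapezoidal area under the curve. Rat cortical cultures were treated continuously from plating, with treatment renewed at feeds on DIV 5 and 9; DMSO baseline, negative-direction fit.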

Compound | AC50 | outcome
CC(C)Cc1ccc(C(C)C(=O)O)cc1 (configuration not stated) | 3.62 µM (active) | –
CC/C(=C(\c1ccccc1)c1ccc(OCCN(C)C)cc1)c1ccccc1 | 0.196 µM (active) | –
C[C@]12CC[C@@H]3c4ccc(O)cc4CC[C@H]3[C@@H]1CC[C@@H]2O | – | inactive
c1ccc2scnc2c1 | – | inactive
CCCCC(CC)COC(=O)COc1ccc(Cl)cc1C (configuration not stated) | – | inactive
N[C@@H](CCC(=O)O)C(=O)O | – | inactive
N#CCCNCCC#N | – | inactive

Assay: CCTE_Shafer_MEA_dev_correlation_coefficient_mean: CCTE's Neural Network Formation Assay for Mean Correlation Coefficient, Shafer Lab (AID 2284093);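 on AC50: well mean pairwise spike train correlation integrated as AUC over recording days 5 to 12; potency fitted for loss of correlation relative to DMSO vehicle wells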
Conditions: not given
Method in brief: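 Extracellular firing from rat cortical networks on 48-well MEAs, DMSO-referenced, negative fitting direction. Compound present from plating to DIV12; mean pairwise correlation per well integrated over DIV5–12 recordings by trapezoidal AUC.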

Compound | outcome | AC50
CC(C)Cc1ccc(C(C)C(=O)O)cc1 (configuration not stated) | inactive | –
CC/C(=C(\c1ccccc1)c1ccc(OCCN(C)C)cc1)c1ccccc1 | – | 3.76 µM (active)
C[C@]12CC[C@@H]3c4ccc(O)cc4CC[C@H]3[C@@H]1CC[C@@H]2O | inactive | –
c1ccc2scnc2c1 | inactive | –
CCCCC(CC)COC(=O)COc1ccc(Cl)cc1C (configuration not stated) | inactive | –
N[C@@H](CCC(=O)O)C(=O)O | inactive | –
N#CCCNCCC#N | inactive | –

Assay: UKN2_HCS_IMR90_neural_migration: University of Konstanz (UKN) Leist Lab Neural Crest Cell Migration Assay in human induced IMR90 Pluripotent Stem Cells (UKN2) (AID 2284204)
Conditions: actives raise or lower the signal
Method in brief: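 High-content imaging of calcein-AM and Hoechst stained cells quantifies migration into a stopper-defined gap after 24 h compound exposure. Neural crest cells from IMR90 iPSC migrated 24 h in EGF/FGF N2-S medium before dosing; DMSO baseline.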

Compound | outcome
CC(C)Cc1ccc(C(C)C(=O)O)cc1 (configuration not stated) | inactive
c1ccc2scnc2c1 | inactive
CCCCC(CC)COC(=O)COc1ccc(Cl)cc1C (configuration not stated) | inactive

Assay: IUF_NPC1b_proliferation_BrdU_72hr: Leibniz Research Institute for Environmental Medicine (IUF) 72-hour Neural Progenitor Cell Bromodeoxyuridine (BrdU) Proliferation Assay (NPC1b) (AID 2284207)
Conditions: not given
Method in brief: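 Human fetal cortex-derived (GW 16-19) neural progenitor spheres, 0.25-0.35 mm, one per well in EGF/FGF proliferation medium, exposed to compound for 72 h at 37C, pH 7.2-7.6. BrdU incorporation over the final 16 h read by luminescence ELISA, relative to DMSO.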

Compound | outcome | AC50
CC(C)Cc1ccc(C(C)C(=O)O)cc1 (configuration not stated) | inactive | –
c1ccc2scnc2c1 | – | 10 µM (active)
CCCCC(CC)COC(=O)COc1ccc(Cl)cc1C (configuration not stated) | – | 0.0137 µM (active)
N[C@@H](CCC(=O)O)C(=O)O | inactive | –

Assay: IUF_NPC1a_proliferation_area_72hr: Leibniz Research Institute for Environmental Medicine (IUF) 72-hour Neural Progenitor Cell Proliferation Area Assay (NPC1a) (AID 2284208)
Conditions: not given
Method in brief: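 Measured in 3D suspension: each well held one primary hNPC sphere grown with EGF and FGF at pH 7.2-7.6. Compound stayed on for 72 h, then area was imaged; spheres lacking growth factors defined reduced proliferation.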

Compound | outcome
CC(C)Cc1ccc(C(C)C(=O)O)cc1 (configuration not stated) | inactive
c1ccc2scnc2c1 | inactive
CCCCC(CC)COC(=O)COc1ccc(Cl)cc1C (configuration not stated) | inactive
N[C@@H](CCC(=O)O)C(=O)O | inactive

Assay: IUF_NPC1_viability_72hr: Viability Assessment at 72 hours in the Leibniz Research Institute for Environmental Medicine (IUF) Neural Progenitor Cell Proliferation Assay (NPC1) (AID 2284209)
Conditions: not given
Method in brief: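 Viability was measured by resazurin-to-resorufin fluorescence (alamar blue) after 72 h of continuous exposure without compound renewal. Each well held one hNPC sphere (gestational week 16-19 fetal cortex, 0.25-0.35 mm) cultured in EGF/FGF proliferation medium at 37C and pH 7.2-7.6.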

Compound | outcome
CC(C)Cc1ccc(C(C)C(=O)O)cc1 (configuration not stated) | inactive
c1ccc2scnc2c1 | inactive
CCCCC(CC)COC(=O)COc1ccc(Cl)cc1C (configuration not stated) | inactive
N[C@@H](CCC(=O)O)C(=O)O | inactive

Assay: CCTE_Mundy_HCI_Cortical_Synap_Neur_Matur_NeuriteSpotCountPerNeuriteLength: CCTE's Synaptogenesis and Neurite Maturation Assay in rat cortical cells for Neurite Spot Count per Neurite Length, Mundy Lab (AID 2284210)
Conditions: not given
Method in brief: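 Synaptophysin spots per unit neurite length, measured by automated imaging of MAP2/synaptophysin/Hoechst-stained neurons. Cultures from rat cortex received chemical at DIV 7 with media change through DIV 12; glial growth arrested by AraC at DIV 5; DMSO baseline.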

Compound | outcome | AC50
CC(C)Cc1ccc(C(C)C(=O)O)cc1 (configuration not stated) | inactive | –
c1ccc2scnc2c1 | inactive | –
CCCCC(CC)COC(=O)COc1ccc(Cl)cc1C (configuration not stated) | – | 24.2 µM (active)
N[C@@H](CCC(=O)O)C(=O)O | inactive | –
N#CCCNCCC#N | inactive | –

Assay: CCTE_Mundy_HCI_Cortical_Synap_Neur_Matur_BPCount: CCTE's Synaptogenesis and Neurite Maturation Assay in rat cortical cells for Branch Point Count, Mundy Lab (AID 2284211)
Conditions: not given
Method in brief: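 HCI read-out of branch points from MAP2/synaptophysin/Hoechst immunofluorescence; rat cortical cultures, AraC DIV 5, dosing DIV 7, fixed DIV 12; fit in positive direction vs DMSO baseline.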

Compound | outcome | AC50
CC(C)Cc1ccc(C(C)C(=O)O)cc1 (configuration not stated) | inactive | –
c1ccc2scnc2c1 | inactive | –
CCCCC(CC)COC(=O)COc1ccc(Cl)cc1C (configuration not stated) | – | 15.7 µM (active)
N[C@@H](CCC(=O)O)C(=O)O | inactive | –
N#CCCNCCC#N | inactive | –

Assay: CCTE_Mundy_HCI_Cortical_NOG_NeuriteCount: CCTE's Neurite Outgrowth Assay in rat cortical cells for Neurite Count, Mundy Lab (AID 2284212);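 further: cells fixed about two days after chemical exposure began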
Conditions: not given
Method in brief: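 Rat cortical primary cells; compound added 2 h post-plating, 1/10 dilution of working solution. Anti-betaIII-tubulin/AF488 ICC; ArrayScan neurite count vs DMSO.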

Compound | outcome
CC(C)Cc1ccc(C(C)C(=O)O)cc1 (configuration not stated) | inactive
c1ccc2scnc2c1 | inactive
CCCCC(CC)COC(=O)COc1ccc(Cl)cc1C (configuration not stated) | inactive
N[C@@H](CCC(=O)O)C(=O)O | inactive
N#CCCNCCC#N | inactive

Assay: CCTE_Mundy_HCI_Cortical_NOG_NeuriteLength: CCTE's Neurite Outgrowth Assay in rat cortical cells for Neurite Length, Mundy Lab (AID 2284213)
Conditions: not given
Method in brief: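 First, rat primary cortical cells were plated and, 2 h later, given test chemical as a 1/10 dilution. Finally, βIII-tubulin immunostaining enabled automated imaging of neurite length.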

Compound | outcome
CC(C)Cc1ccc(C(C)C(=O)O)cc1 (configuration not stated) | inactive
c1ccc2scnc2c1 | inactive
CCCCC(CC)COC(=O)COc1ccc(Cl)cc1C (configuration not stated) | inactive
N[C@@H](CCC(=O)O)C(=O)O | inactive
N#CCCNCCC#N | inactive

Assay: CCTE_Mundy_HCI_Cortical_Synap_Neur_Matur_NeuriteLength: CCTE's Synaptogenesis and Neurite Maturation Assay in rat cortical cells for Neurite Length, Mundy Lab (AID 2284214)
Conditions: not given
Method in brief: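 Neurite length quantified by automated high-content imaging of MAP2, synaptophysin and Hoechst staining. Rat cortical cells received chemical from DIV 7 to DIV 12 […], glial growth arrested by AraC at DIV 5; DMSO baseline.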

Compound | outcome | AC50
CC(C)Cc1ccc(C(C)C(=O)O)cc1 (configuration not stated) | inactive | –
c1ccc2scnc2c1 | inactive | –
CCCCC(CC)COC(=O)COc1ccc(Cl)cc1C (configuration not stated) | – | 14.1 µM (active)
N[C@@H](CCC(=O)O)C(=O)O | inactive | –
N#CCCNCCC#N | inactive | –

Assay: CCTE_Mundy_HCI_Cortical_Synap_Neur_Matur_NeuriteSpotCountPerNeuron: CCTE's Synaptogenesis and Neurite Maturation Assay in rat cortical cells for Neurite Spot Count per Neuron Count, Mundy Lab (AID 2284215)
Conditions: not given
Method in brief: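 Developing rat cortical neurons, with glia suppressed by AraC, are exposed to chemicals from DIV 7 to DIV 12. Automated fluorescence imaging of MAP2-labelled neurites and synaptophysin puncta yields a count per neuron, normalised against DMSO wells.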

Compound | outcome | AC50
CC(C)Cc1ccc(C(C)C(=O)O)cc1 (configuration not stated) | inactive | –
c1ccc2scnc2c1 | inactive | –
CCCCC(CC)COC(=O)COc1ccc(Cl)cc1C (configuration not stated) | – | 16.3 µM (active)
N[C@@H](CCC(=O)O)C(=O)O | inactive | –
N#CCCNCCC#N | inactive | –

Assay: TAMU_PeakParms_SingleDonor1434_Chronotropy: Texas A&M University (TAMU) 1.5-hr Human Induced Pluripotent Stem Cell (iPSC)-derived Cardiomyocytes Calcium (Ca+2) Flux Assay for Cardiotoxicity: Chronotropy (changes in peak frequency) (AID 2284217)
Conditions: actives raise or lower the signal
Method in brief: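 Using fluorescent Ca2+ flux, average beats per second are measured in human iPSC-derived cardiomyocytes treated 90 min (0.5% DMSO vehicle, 0.2–100 uM). Non-beating data points are removed; activity is modeled in both directions relative to DMSO controls.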

Compound | outcome
CC/C(=C(\c1ccccc1)c1ccc(OCCN(C)C)cc1)c1ccccc1 | inactive
CNC(=C[N+](=O)[O-])NCCSCc1ccc(CN(C)C)o1 | inactive
N#CCCNCCC#N | inactive

Assay: CCTE_Mundy_HCI_Cortical_Synap_Neur_Matur_SynapseCount: CCTE's Synaptogenesis and Neurite Maturation Assay in rat cortical cells for Synapse Count, Mundy Lab (AID 2284218)
Conditions: not given
Method in brief: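 High-content imaging of synaptophysin puncta per MAP2-positive neuron (Hoechst nuclei) in rat cortical cells exposed DIV 7–12 after glial arrest with AraC at DIV 5; decrease relative to DMSO scored.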

Compound | outcome | AC50
CC(C)Cc1ccc(C(C)C(=O)O)cc1 (configuration not stated) | inactive | –
c1ccc2scnc2c1 | inactive | –
CCCCC(CC)COC(=O)COc1ccc(Cl)cc1C (configuration not stated) | – | 16.4 µM (active)
N[C@@H](CCC(=O)O)C(=O)O | inactive | –
N#CCCNCCC#N | inactive | –

Assay: CCTE_Mundy_HCI_Cortical_Synap_Neur_Matur_NeuriteCount: CCTE's Synaptogenesis and Neurite Maturation Assay in rat cortical cells for Neurite Count, Mundy Lab (AID 2284222);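 on outcome: exposure from day 7 to day 12 in vitro with readout at day 12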
Conditions: not given
Method in brief: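 In this multiplexed morphology readout, rat primary cortical neurons are fixed at DIV 12 following dosing at DIV 7 and stained for MAP2, synaptophysin and nuclei. High-content image analysis yields neurite count.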

Compound | outcome | AC50
CC(C)Cc1ccc(C(C)C(=O)O)cc1 (configuration not stated) | inactive | –
c1ccc2scnc2c1 | inactive | –
CCCCC(CC)COC(=O)COc1ccc(Cl)cc1C (configuration not stated) | – | 17.1 µM (active)
N[C@@H](CCC(=O)O)C(=O)O | inactive | –
N#CCCNCCC#N | inactive | –

Assay: CCTE_Mundy_HCI_Cortical_Synap_Neur_Matur_CellBodySpotCount: CCTE's Synaptogenesis and Neurite Maturation Assay in rat cortical cells for Cell Body Spot Count, Mundy Lab (AID 2284223)
Conditions: not given
Method in brief: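 Chemicals were applied to AraC-treated rat primary cortical cells at DIV 7 and measured at DIV 12. Fixed cells were labelled for MAP2, synaptophysin and nuclei, and high-content imaging gave cell body synaptophysin spot counts per neuron relative to DMSO.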

Compound | outcome | AC50
CC(C)Cc1ccc(C(C)C(=O)O)cc1 (configuration not stated) | inactive | –
c1ccc2scnc2c1 | inactive | –
CCCCC(CC)COC(=O)COc1ccc(Cl)cc1C (configuration not stated) | – | 25 µM (active)
N[C@@H](CCC(=O)O)C(=O)O | inactive | –
N#CCCNCCC#N | inactive | –

Assay: BSK_BT_PBMCCytotoxicity: PBMC Cytotoxicity Assessment in the BioMAP Diversity Plus: BT Assay (AID 2284225);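 further: PBMC viability measured by Alamar Blue dye reduction fluorescence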
Conditions: primary human B cells with PBMC
Method in brief: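 Viability by Alamar Blue reduction (6 h, ex/em 546/580 nm) after 90 h culture of SEB/TSST-1-activated PBMC (20 ng/mL each) given compound 1 h before activation. DMSO served as baseline for curve fitting.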

Compound | outcome | AC50
CC(C)Cc1ccc(C(C)C(=O)O)cc1 (configuration not stated) | inactive | –
CCCCCCCC1CCCC1=O (configuration not stated) | inactive | –
OCC(F)(OC(F)(F)C(F)(OC(F)(F)C(F)(F)C(F)(F)F)C(F)(F)F)C(F)(F)F (configuration not stated) | – | 2.62 µM (active) and 5.68 µM (active)
NC(=O)c1c(Cl)cccc1Cl | inactive | –
C=C1CC/C=C(\C)CC[C@@H]2[C@@H]1CC2(C)C | inactive | –
CC1(C)[C@H](C=C(Cl)Cl)[C@H]1C(=O)OCc1cccc(Oc2ccccc2)c1 | inactive | –
OCCN1CCOCC1 | inactive | –
